# Test results published in PubChem BioAssay (NCI).
# About 79,000 compounds went through this panel and 15% of them were active in at least one assay; those are over-represented in the sample as a whole. Unmarked numbers belong to inactive results. Calls of active or inactive are those of the source. No stated cut-off is given here; in the data, active means growth inhibition above about 70%; inactive means the rest.
# Experiments:
# [1] = NCI Yeast Anticancer Drug Screen. Data for the rad50 strain (AID 155);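 further: 0% = growth of vehicle-only cultures of the same strain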; settings: S. cerevisiae rad50 strain growth inhibition, stronger effect = higher value
# How it was run: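 Relative growth inhibition (compound vs vehicle) was measured in yeast with a defined repair-gene alteration.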
# [2] = NCI Yeast Anticancer Drug Screen. Data for the mec2-1 strain (AID 157); settings: S. cerevisiae mec2-1 strain, stronger effect = higher value
# How it was run: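 Each compound was tested on mec2-1 yeast, a strain altered in DNA damage repair or cell cycle control. Growth inhibition is reported relative to vehicle.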
# [3] = NCI Yeast Anticancer Drug Screen. Data for the sgs1 mgt1 strain (AID 161);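 further: 0% = growth of cultures given vehicle only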; settings: S. cerevisiae sgs1 mgt1 strain, stronger effect = higher value
# How it was run: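 Test agents were incubated with a DNA-repair-mutant yeast strain. Growth was then read and compared against vehicle-treated controls.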
# [4] = NCI Yeast Anticancer Drug Screen. Data for the cln2 rad14 strain (AID 165);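 further: 0% = growth equal to vehicle treated cultures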; settings: S. cerevisiae cln2 rad14 strain, stronger effect = higher value
# How it was run: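 Test compounds were added to cln2 rad14 yeast cultures; inhibition of growth was then determined by comparison with vehicle treatment.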
# [5] = NCI Yeast Anticancer Drug Screen. Data for the bub3 strain (AID 167); settings: S. cerevisiae bub3 mutant strain, stronger effect = higher value
# How it was run: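 Screening used yeast with an engineered genetic alteration affecting cell cycle control. Compound-exposed cultures were compared with vehicle cultures, and reduced growth was taken as inhibition.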
# [6] = NCI Yeast Anticancer Drug Screen. Data for the mlh1 rad18 strain (AID 175); settings: S. cerevisiae mlh1 rad18 strain growth inhibition, stronger effect = higher value
# How it was run: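 Inhibition values reflect reduced growth of mutant yeast versus vehicle-treated controls following compound exposure; the mutations affect DNA damage repair.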
# [7] = at 5.0 µM (retest, dose inferred, filed as 0.5)
# [8] = at 50.0 µM (retest, dose inferred, filed as 5.0)
Compound,"growth inhibition [1, 7] [%]","growth inhibition [1, 8]",growth inhibition ([1]; at 50.0 µM),"growth inhibition [2, 7] [%]","growth inhibition [2, 8]",growth inhibition ([2]; at 50.0 µM),"growth inhibition [3, 7] [%]","growth inhibition [3, 8]",growth inhibition ([3]; at 50.0 µM),"growth inhibition [4, 7] [%]","growth inhibition [4, 8]",growth inhibition ([4]; at 50.0 µM),"growth inhibition [5, 7] [%]","growth inhibition [5, 8]",growth inhibition ([5]; at 50.0 µM),"growth inhibition [6, 7] [%]","growth inhibition [6, 8]",growth inhibition ([6]; at 50.0 µM)
O=C(c1ccccc1)C1OC1c1ccccc1Cl (stereo not given),1,40%,-13.7%,-4,21%,-4.4%,7,54%,-12.7%,4,23%,-52.2%,3,61%,-3.7%,12,78% (active),-9%
CNC(=O)N/N=C/c1ccc([N+](=O)[O-])o1,12,40%,65.2%,4,22%,38.6%,7,29%,70.3% (active),9,15%,11.8%,10,38%,34%,12,48%,71.5% (active)
Cc1cc2nc(CC(=O)c3ccncc3)c(CC(=O)c3ccncc3)nc2cc1C,6,75% (active),78% (active),9,60%,53.9%,10,59%,65.5%,25,84% (active),75.2% (active),31,89% (active),61.1%,12,59%,66.5%
N=C(/C(=C/c1ccccc1)c1ccccc1)c1ccccc1,5,78% (active),97.6% (active),8,76% (active),98.8% (active),6,98% (active),98.5% (active),-4,97% (active),97.8% (active),25,98% (active),98.7% (active),5,98% (active),97.9% (active)
Cc1ccc(/C=C/C(=O)c2cc(CN(C)C)c(O)c(CN(C)C)c2)cc1,1,5%,41.9%,0,25%,-1.25%,-1,11%,-9.5%,4,-4%,55.6%,3,8%,-3.35%,-2,23%,1.4%
